The text below walks through data of PubChem BioAssay.

As a reminder, the inhibition is the drop in the measured response relative to a control, in per cent.

Assay [1] in a line: inhibitors of TNFa-induced NFkB p65 translocation, primary screen, imaging, HUVEC, MLSMR starter and 10KST1 sets (AID 438;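 active means inhibition above 20% together with a positive visual image hit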;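 further: compound added about 3h40 before a 20 min TNFalpha stimulation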;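 on inhibition: signal is the nuclear over cytoplasmic p65 intensity ratio per well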). The following applies: HUVEC TNFa-induced p65 nuclear translocation; cell count: measured here: nuclei count (cytotoxicity indicator), at 2.08 µM; inhibition: at 2 µM, stronger effect = higher value, 0% TNFa-plus-vehicle, 100% no-TNFa wells.
Assay [2] in a line: reduction of polyQ htt aggregates in cells – imaging, exon1htt(103Q)mCFP cells, high-content imaging, primary screen (AID 483;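 active means visual image review flags a hit and inhibition of aggregation exceeds 20%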;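 further: compound exposure lasted 3 days before fixation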;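 on nuclei count: percent of the per-plate median nuclei count of sample wells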). The following applies: exon1htt(103Q)mCFP cell line, aggregate imaging, at 2 µM; inhibition of aggregation: stronger effect = higher value; nuclei count: measured here: cell count, toxicity.
Assay [3] can be described thus: endothelial E-selectin expression blockers – imaging, HUVEC, immunofluorescence, MLSMR starter and 10KST1 sets, primary screen (AID 487;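 active means visually confirmed hit in the image check and inhibition above 20%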;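 on inhibition: signal is fraction of cell area covered by stained E-selectin grains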;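 on nuclei count: 100% = median nuclei count of all wells on the same plate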). The conditions noted are these: HUVEC TNFalpha-induced E-selectin immunofluorescence imaging, at 2 µM; inhibition: stronger effect = higher value; nuclei count: measured here: cell number, toxicity.
Assay [4] has as its target Voltage-gated potassium channel subunit beta-2 (Rattus norvegicus) (UniProt P62483). The assay is described as follows: inhibitors of rat Kvbeta2 reductase activity – biochemical, NADPH fluorescence, primary screen (AID 622;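 active means fluorescence slope higher than the sample average by over 3 SD, cut at about -0.22 in these data, passing the limit was not always enough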;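 further: slope of raw intensity against log time taken from 70 to 1610 s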). The following applies: recombinant KvBeta, 4-cyanobenzaldehyde reduction, at 10 µM, stronger effect = higher value.
For assay [5] the target is unchanged. The assay is described as follows: enhancers of rat Kvbeta2 NADPH turnover – biochemical, NADPH fluorescence, primary screen (AID 623;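 active means NADPH fluorescence slope more negative than the mean of all samples by about 3 SD, 99.7% confidence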;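 further: fluorescence intensity change per second fitted from 20 to 320 s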). The following applies: Recombinant KvBeta, NADPH fluorescence decrease slope, 10 min; at 10 µM; stronger effect = lower value.
In assay [6] the target is Alpha-2C adrenergic receptor (Homo sapiens) (UniProt P18825). The assay is described as follows: compounds altering alpha2C-coupled GIRK flux – cell-based, HEK293 alpha2C/GIRK1/2, thallium flux, primary screen (AID 624;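 active means fluorescence slope after compound addition differing from the mean of all screened samples at 99.7% confidence, in either direction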;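 further: slope of fluorescence ratio to pre-addition baseline per second over 15 to 24 s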). The conditions noted are these: thallium flux BTC fluorescence, at 10 µM, actives lie on both sides.
Assay [7] can be described thus: blockers of RIG-like receptor reporter activation – cell-based, Sendai virus stimulus, luciferase, 10K MLSCN set, TLR/RLR signaling modifier project, primary screen (AID 602276;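 active means inhibition at or above 50% at 10 µM; inactive means inhibition below 50%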;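 further: firefly luciferase from ISG56 promoter only with Renilla not read in this screen; 0% = Sendai virus plus DMSO and 100% = medium plus DMSO without virus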). The conditions noted are these: HEK293 RL24 IRF3 luciferase reporter, at 10 µM, stronger effect = higher value. Background: Reporter assays use an easily measured gene product as a stand-in for the process of interest.

Assay [8] in a line: TLR3 IRF3 reporter activation blockers – cell-based, poly I:C stimulus, luciferase, 10K MLSCN set, primary screen (AID 602277). The conditions noted are these: HEK293-TLR3 RL24 IRF3 luciferase reporter, at 10 µM, stronger effect = higher value.

Calls of active or inactive are those of the source.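 How the source made its calls, unless noted: active means inhibition of the reporter signal at or above 50%; inactive means inhibition below 50%.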

Sequence of Alpha-2C adrenergic receptor (Homo sapiens) (P18825 whole entry, looked up): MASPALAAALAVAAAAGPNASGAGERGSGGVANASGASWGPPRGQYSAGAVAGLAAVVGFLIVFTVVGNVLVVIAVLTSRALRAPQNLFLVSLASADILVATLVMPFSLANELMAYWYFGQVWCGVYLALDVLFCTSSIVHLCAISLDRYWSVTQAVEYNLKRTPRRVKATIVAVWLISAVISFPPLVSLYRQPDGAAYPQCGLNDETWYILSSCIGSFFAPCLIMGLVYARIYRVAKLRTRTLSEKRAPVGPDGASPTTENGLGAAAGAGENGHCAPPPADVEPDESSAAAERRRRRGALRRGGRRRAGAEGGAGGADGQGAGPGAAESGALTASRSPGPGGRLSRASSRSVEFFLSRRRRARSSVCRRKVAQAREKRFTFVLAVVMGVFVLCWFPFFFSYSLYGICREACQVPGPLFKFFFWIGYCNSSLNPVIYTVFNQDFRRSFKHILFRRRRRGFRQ
Sequence of Voltage-gated potassium channel subunit beta-2 (Rattus norvegicus) (P62483 whole entry, looked up): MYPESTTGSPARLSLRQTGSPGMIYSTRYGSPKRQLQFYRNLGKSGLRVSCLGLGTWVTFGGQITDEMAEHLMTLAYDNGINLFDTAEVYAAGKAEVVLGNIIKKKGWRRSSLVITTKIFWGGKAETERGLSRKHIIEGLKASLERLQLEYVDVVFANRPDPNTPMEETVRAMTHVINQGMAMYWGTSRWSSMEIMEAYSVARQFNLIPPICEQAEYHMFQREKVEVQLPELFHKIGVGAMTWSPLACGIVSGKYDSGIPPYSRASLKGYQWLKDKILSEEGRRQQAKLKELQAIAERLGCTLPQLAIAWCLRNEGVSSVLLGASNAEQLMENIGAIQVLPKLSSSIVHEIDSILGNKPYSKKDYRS

Regarding `COCCCNC(=O)c1c(N)n(-c2cccc(S(N)(=O)=O)c2)c2nc3ccccc3nc12`, the cell count in assay [1] amounted to 245. Also, the inhibition was 7% (inactive) in assay [1], 1.4% (inactive) in assay [3], 10.6% (inactive) in assay [7] and -0.988% (inactive) in assay [8]. Also, the inhibition of aggregation in assay [2] is -15.6% (inactive). Further, the results for the nuclei count in assay [2] and in assay [3] were 98.9% and 73.3%, respectively. Besides, the fluorescence slope in assay [4] is -0.0132 (inactive). The NADPH fluorescence slope in assay [5] is 1.8e-09 (inactive). In assay [6], the slope was 0.00575 (inactive).
`CS(=O)(=O)N1CCN(c2ccccc2NC(=O)c2ccc(-c3ccc(Cl)cc3Cl)o2)CC1`: in assay [1], the cell count was found to be 194. Besides, the inhibition was -3.5% (inactive) in assay [1], 24.8% (inactive) in assay [3], 12% (inactive) in assay [7] and 23.2% (inactive) in assay [8]. Further, in assay [2], the inhibition of aggregation is 32.9% (active). Moreover, the nuclei count in assay [2] came to 72.7%; in assay [3], 54.7%. In addition, the fluorescence slope in assay [4] is -0.357 (inactive). Further, the NADPH fluorescence slope in assay [5] is 2.6e-05 (inactive). Besides, in assay [6], the slope is 0.00896 (inactive).
Regarding `COc1ccc(OCCN2C(=O)NC(C)(c3ccc(C)cc3)C2=O)cc1` (stereo not given), the cell count in assay [1] is 391. The inhibition in assay [1] was -14.7% (inactive); in assay [3], -84.6% (inactive); in assay [7], 12.5% (inactive); in assay [8], 5.61% (inactive). Also, the inhibition of aggregation in assay [2] was -4.1% (inactive). Also, the nuclei count in assay [2] turned out to be 108%; in assay [3], 138%. In addition, in assay [4], the fluorescence slope is -0.496 (inactive). For the same molecule, in assay [5], the NADPH fluorescence slope was -6.9e-05 (inactive). Besides, the slope in assay [6] was 0.00469 (inactive).
Turning to `Cc1ccc(-c2nc3ccccc3[nH]2)s1`, the cell count in assay [1] came out at 362. Besides, the inhibition in assay [1] was -13.1% (inactive); in assay [3] it was -72.7% (inactive); in assay [7] it was -45.9% (inactive); in assay [8], -155% (inactive). Moreover, in assay [2], the inhibition of aggregation was -2.5% (inactive). Moreover, the results for the nuclei count in assay [2] and in assay [3] were 95.2% and 101%, respectively. Besides, in assay [4], the fluorescence slope is -0.277 (inactive). Further, in assay [5], the NADPH fluorescence slope was -1.4e-05 (inactive). Moreover, in assay [6], the slope is 0.00551 (inactive).
On to `O=C(CN1CCN(c2cccc(Cl)c2)CC1)N1CCCC1`, for which, in assay [1], the cell count is 330. Moreover, the inhibition in assay [1] was -8.7% (inactive); in assay [3], -69% (inactive); in assay [7], -11.1% (inactive); in assay [8], -35.4% (inactive). Also, the inhibition of aggregation in assay [2] was 19.2% (inactive). Besides, the nuclei count in assay [2] amounted to 73%; in assay [3], 87.6%. Also, the fluorescence slope in assay [4] is -0.581 (inactive). Further, the NADPH fluorescence slope in assay [5] is -1.8e-05 (inactive). The slope in assay [6] was 0.00658 (inactive).
For `O=C(CC(C(=O)N1CCc2ccccc21)n1ccnc1)NCc1cccnc1` (stereo not given), in assay [1], the cell count was 655. The inhibition in assay [1] was -2.2% (inactive); in assay [3] it was -67% (inactive); in assay [7], 10.8% (inactive); in assay [8], 20.7% (inactive). Besides, in assay [2], the inhibition of aggregation is 23.5% (inactive). Moreover, the results for the nuclei count in assay [2] and in assay [3] were 122% and 119%, respectively. Besides, the fluorescence slope in assay [4] is -0.446 (inactive). Further, in assay [5], the NADPH fluorescence slope was 9.2e-07 (inactive). Besides, the slope in assay [6] is 0.00564 (inactive).
Turning to `O=C(Nc1ccc(N2CCCCC2)cc1)c1ccc(F)cc1`, in assay [1], the cell count is 420. Further, the inhibition in assay [1] is 0.3% (inactive); in assay [3] it was -134% (inactive); in assay [7], -44.9% (inactive); in assay [8] it was -140% (inactive). The inhibition of aggregation in assay [2] was -17.8% (inactive). The nuclei count came to 111% in assay [2] and 122% in assay [3]. Moreover, the fluorescence slope in assay [4] was -0.401 (inactive). In addition, in assay [5], the NADPH fluorescence slope was -0.000159 (inactive). Moreover, the slope in assay [6] is 0.00518 (inactive).
Turning to `COc1ccc(OCC(=O)N2CCN(C(=O)COc3ccc(Br)cc3)CC2)cc1`, the cell count in assay [1] is 665. Moreover, the inhibition was -28.3% (inactive) in assay [1], -13.6% (inactive) in assay [3], 18% (inactive) in assay [7] and 20.9% (inactive) in assay [8]. In addition, the inhibition of aggregation in assay [2] is -4% (inactive). Besides, the nuclei count was 108% in assay [2] and 103% in assay [3]. The fluorescence slope in assay [4] is -0.486 (inactive). The NADPH fluorescence slope in assay [5] was -3.9e-05 (inactive). Further, the slope in assay [6] was 0.00463 (inactive).
As for `CCOc1cccc(C(=O)N(Cc2ccc(F)cc2)C2CCS(=O)(=O)C2)c1` (stereo not given), the cell count in assay [1] stood at 461. Besides, the inhibition in assay [1] was 9.3% (inactive); in assay [3] it was -116% (inactive); in assay [7], 14.6% (inactive); in assay [8] it was 40.1% (inactive). For the same molecule, the inhibition of aggregation in assay [2] is -23.1% (inactive). Moreover, the nuclei count in assay [2] worked out at 92.3%; in assay [3] it was 219%. Moreover, the fluorescence slope in assay [4] was -0.415 (inactive). Besides, the NADPH fluorescence slope in assay [5] is -3.8e-05 (inactive). Further, the slope in assay [6] is 0.0041 (inactive).
Consider `Cc1nnc(NC(=O)CSc2nc3c(c(=O)n2C)SC(C)C3)s1` (stereo not given), for which the cell count in assay [1] was determined as 734. For the same molecule, the inhibition in assay [1] was -4.3% (inactive); in assay [3], -7.8% (inactive); in assay [7], 13.8% (inactive); in assay [8], 34.3% (inactive). For the same molecule, the inhibition of aggregation in assay [2] is -22.2% (inactive). Also, the nuclei count in assay [2] amounted to 98.5%; in assay [3], 104%. Also, the fluorescence slope in assay [4] is -0.536 (inactive). The NADPH fluorescence slope in assay [5] is -6.2e-05 (inactive). In addition, the slope in assay [6] is 0.00476 (inactive).
